Most compounds without a hit are left out; they make up all but 19% or so of the library.
IL-1B inflam inh = qHTS for Inhibitors of Inflammasome Signaling: IL-1-beta AlphaLISA Primary Screen | THP-1 LPS/ATP IL-1B secretion, AlphaLISA, 16 h; stronger effect = lower value | activity change, % at 57.5 µM | 360,000 tested, 4.7% active; in the data active = activity change below about -50%; inconclusive = mostly about -30% to -49%
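Secreted IL-1B measured by AlphaLISA bead assay after 16 h compound exposure of THP-1 cells; compounds (final up to 57.5 uM) added 1 h before LPS (250 ng/mL) and ATP (1.25 mM) stimulation; lower signal means less secretion.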
DT40 TDP1 CPT = qHTS for Inhibitors of human tyrosyl-DNA phosphodiesterase 1 (TDP1): qHTS in cells in presence of CPT. chicken DT40 Tdp1-/-;hTDP1 cells + 20 nM CPT, ATP luminescence, 48 h. 420,000 tested, 12% active. Potency, µM (highest dose often 46.2 µM), for the others: at the top dose activity change, negative = growth inhibition, hits mostly inhibitors; also: potency is read from the fitted curve at half-maximal effect; nearly all actives have a fitted effect of over 55% in size
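Chicken DT40 Tdp1-/- cells complemented with human TDP1, 400 cells/well, exposed to compounds plus 20 nM camptothecin for at least 48 h at 37 C; viability read as ATP content by CellTiter-Glo luminescence.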
HT1080NT lethal = qHTS for induction of synthetic lethality in tumor cells producing 2HG: qHTS for the HT-1080-NT fibrosarcoma cell line | HT-1080-NT fibrosarcoma viability, CellTiter-Glo ATP luminescence, 48 h | Potency, µM (titrated, usually from 46.1 µM), for the others: at the highest dose activity, negative = less viability, most hits filed as cytotoxic | 360,000 tested, 1.6% active;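 also: NT is the 2HG producing partner of a matched IDH1 knockdown line; potency is read from the fitted curve at half-maximal effect; 0% = DMSO-treated cells and -100% = media-only wells without cells; nearly all actives have a fitted effect of over 55% in size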
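Fibrosarcoma NT cells, 750 per well in 5% FBS RPMI, were exposed to compound for 48 hours. Viability: CellTiter-Glo luminescence.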
TDP1 cell noCPT = qHTS for Inhibitors of human tyrosyl-DNA phosphodiesterase 1 (TDP1): qHTS in cells in absence of CPT. DT40 Tdp1-/- hTDP1 cells, no CPT, ATP luminescence, 48 h. 420,000 tested, 15% active. AID 686978, 2013. Potency, µM (top dose mostly 46.2 µM), for the others: at the top dose activity change, negative = growth inhibition, actives largely listed as inhibitors; also: potency is read from the fitted curve at half-maximal effect; nearly all actives have a fitted effect of over 55% in size
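Growth of hTDP1-complemented DT40 Tdp1-knockout cells is measured by ATP luminescence after at least 48 hr compound exposure at 37 °C, with DMSO substituting for the 20 nM CPT used in the parallel screen.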
HT1080 IDH1KD tx = qHTS for induction of synthetic lethality in tumor cells producing 2HG: qHTS for the HT-1080-IDH1KD cell line | 360,000 tested, 2% active | AID 686971, 2013 | HT-1080 IDH1 knockdown viability, ATP luminescence, 48 h | Potency, µM (doses to about 46.1 µM), inactives show at the highest dose activity, negative = toxicity, most hits filed as cytotoxic;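 also: potency is read from the fitted curve at half-maximal effect; 0% = DMSO wells and -100% = cell-free medium wells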
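Using the IDH1-knockdown HT-1080 line run in the same batch and compound series as the NT line, viability after 48 h at 37 °C was determined by CellTiter-Glo luminescence and expressed as % activity.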
uPA generation = qHTS for Inhibitors of Cell Surface uPA Generation | cell surface uPA generation assay, qHTS | Potency, µM (titrated, usually from 38.3 µM), for inactives: at the highest dose activity change, negative = inhibition, actives largely listed as inhibitors | 330,000 tested, 0.31% active; active = well fitted inhibition curve with a large enough effect; inconclusive = small, poorly fitted or top-dose-only effect; inactive = no such curve, though single readings can be large or run the other way; tested in mouse RAW 264.7 cells; also: potency is read from the fitted curve at half-maximal effect; nearly all actives have a fitted effect of over 55% in size
The depositor's hits bear a star; ? = inconclusive; · = no result shown; [ ] = another dose, or the depositor's remark. Unless noted, calls follow the shape of the dose curve; as a rule, active = well fitted curve in the direction sought with a large enough effect; inconclusive = small, poorly fitted or top-dose-only effect, or another doubt; inactive = no such curve, though single readings can be large; an effect the other way counts as inactive or inconclusive. Unless noted, % is scaled to controls: 0 for no effect and ±100 for the full control effect.

SMILES	IL-1B inflam inh	DT40 TDP1 CPT	HT1080NT lethal	TDP1 cell noCPT	HT1080 IDH1KD tx	uPA generation
Cc1ccc2c(Sc3ccc(Cl)cc3)c(C(=O)N3CCC(C)CC3)[nH]c2c1	·	16.4µM*	·	20.6µM*	·	·
CCN(CC)S(=O)(=O)c1ccc(C)c(C(=O)Oc2cccc(-c3cnc4ccccc4n3)c2)c1	2.6	?	11.5%	20.6µM*	8.3%	0.4%
CC(C)CN1CCCC2(CCN(C(=O)c3cnccn3)CC2)C1	·	1.0%	·	-0.1%	·	·
O=C(/C=C/c1ccc(F)cc1)NC(=S)Nc1ccccc1C(=O)NC1CCCCC1	-2.5	16.4µM*	2.5%	13µM*	4.4%	-3.1%
Cn1cc(CN2CCC(CO)(CCCc3ccccc3)CC2)c(-c2ccccc2)n1	-14.9	16.4µM*	-29.1%	?	2.8%	-13.6%
CCOc1ccccc1N(CC(=O)Nc1ccccc1)S(=O)(=O)c1ccccc1	-1.1	?	-10.5%	25.9µM*	-4.3%	4.8%
Cc1nn(Cc2c(Cl)cccc2Cl)c(C)c1NC(=O)c1cn(-c2ccccc2)nc1-c1ccccc1	27.9	6.51µM*	3.66µM*	4.61µM*	4.11µM*	2.0%
CCOC(=O)c1c(-c2ccccc2)oc2ccc(N(C(C)=O)S(=O)(=O)c3ccc(C)cc3)cc12	·	8.2µM*	·	10.3µM*	·	·
CCC(C(=O)NC1CCCC1)N(C(=O)Cn1nnc(-c2ccc(C)cc2)n1)C1CCCC1 (configuration not stated)	-54.3*	25.9µM*	8.7%	18.4µM*	17.2%	12.8%
COc1cccc(C(c2sc3nc(-c4ccco4)nn3c2O)N2CCN(C)CC2)c1 (configuration not stated)	·	0.1%	·	-18.7%	·	·
CCCCCc1cc(=O)oc2c(C(CCN3CCCC(C)C3)c3ccc(N(C)C)cc3)c(OC)cc(OC)c12 (configuration not stated)	-26.3	?	?	23.1µM*	-24.6%	-13.7%
O=C(NCCO)C(=O)Nc1cc2c3c(c1)CCC(=O)N3CCC2	-3.4	14.4%	13.0%	-11.1%	0.0%	16.3%
Cc1ccc(-c2csc(NC(=O)CSC3=NCCS3)n2)cc1	?	?	-3.6%	-28.7%	-2.8%	-2.6%
CCOC(=O)N1C(=O)[C@@](c2ccc(Cl)cc2)(C(C)C)N1C(=O)OCC	-112.8*	20.6µM*	?	?	?	?
CCOc1ccc(NC(=S)N2CCN(C/C=C/c3ccccc3)CC2)cc1	?	?	-23.9%	18.4µM*	-10.4%	0.4%
CCC(C)NC(=O)CSc1nnc(-c2cc(-c3cccs3)nc3ccccc23)o1 (configuration not stated)	-10.4	?	0.5%	18.4µM*	-4.3%	-5.2%
Cc1csc(-c2nc3ccccc3n2C(C(=O)Nc2c(C)cccc2C)C2CC2)c1 (configuration not stated)	82.8	?	-11.6%	?	-0.4%	·
Cc1ccc(-c2csc(NC(=O)CSc3nnc4c(n3)[nH]c3ccccc34)n2)cc1	-5.0	13µM*	18.4µM*	5.8µM*	20.6µM*	-5.4%
Cc1onc(-c2ccccc2Cl)c1C(=O)Nc1ccccc1O	31.7	?	-1.0%	18.4µM*	-0.9%	-0.6%
Clc1ccc(-c2cn3c(n2)-c2ccccc2C3)cc1Cl	12.3	?	-8.4%	?	-13.5%	10µM*
COc1ccc(-n2cnc3c(N)nc(N)nc32)cc1	-4.2	-8.2%	2.9%	-19.2%	7.7%	-5.4%
COc1ccc(-c2cn(Cc3ccc(C(=O)NCc4ccc(C)cc4)cc3)c(C(C)N)n2)cc1 (configuration not stated)	?	?	-8.2%	?	-5.4%	2.5%
CC(C)(C)c1ccc(C(=O)NNC(=O)CNC(=O)c2cccs2)cc1	7.5	2.1%	0.2%	-0.1%	12.2%	-6.1%
O=C(NC(=S)Nc1ccc(CN2CCCCC2)cc1)c1cc2ccccc2o1	-4.7	23.1µM*	-0.5%	20.6µM*	11.7%	4.5%
CC1CCN(C(=O)c2nc[nH]c2C(=O)N2CCC(C)CC2)CC1	-5.1	1.9%	13.7%	16.9%	4.1%	0.2%
SMILES	IL-1B inflam inh	DT40 TDP1 CPT	HT1080NT lethal	TDP1 cell noCPT	HT1080 IDH1KD tx	uPA generation
COc1ccc(CC(=O)Nc2ccc(-c3noc(-c4ccc(Cl)cc4)n3)cc2)cc1	15.8	5.17µM*	13.1%	?	-13.6%	·
COc1cccc(C(=O)Oc2c(CN3CCOCC3)cc(Cl)c3cccnc23)c1	101.7	0.731µM*	?	0.82µM*	11.6µM*	-10.7%
COc1ccc(C)cc1Nc1n[n+](-c2ccccc2)c(-c2ccc(N(C)C)cc2)s1	-66.9*	10.3µM*	-21.7%	20.6µM*	-2.8%	?
C/C(=N\NC(=O)c1ccoc1C)c1cccc2ccccc12	40.6	?	9.3%	?	0.5%	-0.4%
CCCCCCCCCCOc1cc2c(=O)c(C(=O)OCC)c[nH]c2cc1OCC	·	2.3%	·	-19.4%	·	·
Cn1c(NCc2ccco2)nc2c1c(=O)n(Cc1ccc(Cl)cc1Cl)c(=O)n2C	15.7	?	-2.9%	?	?	4.4%
COc1cccc(C2=C(C(C)=O)Sc3nncn3N2C(C)=O)c1	·	?	·	23.1µM*	·	·
OC(c1ccc2c(c1)CN(Cc1cccn1-c1ncccn1)CCO2)C1CCCCC1 (configuration not stated)	·	6.6%	·	-22.9%	·	·
CCCCn1c(=O)[nH]c(=O)c2c1nc(-c1ccc(OC)c(Br)c1)n2CC(C)C	?	?	29.1µM*	?	23.1µM*	-5.4%
COc1ccc(NC(=O)Cn2c(=O)n(CC3CCCO3)c(=O)c3ccccc32)cc1 (configuration not stated)	·	1.8%	·	0.7%	·	·
COc1ccc(S(=O)(=O)N2CCN(C(=O)C3COc4ccccc4O3)CC2)cc1 (configuration not stated)	0.0	?	3.7%[9.24 µM]	?	-1.5%	-17.7%
CC1(C)Cc2ccccc2C2CC(O)C(=O)N21 (configuration not stated)	-1.1	14.6µM*	7.4%	?	18.9%	4.0%
COC(=O)C[C@H]1C=C[C@@H](C(C(=O)OC)C(=O)OC)CN1C(C)=O	47.8	7.2%	14.1%	-14.5%	12.5%	13.7%
CC(CCC(=O)O)C1CCC2C3C(O)CC4CC(O)CCC4(C)C3CC(O)C12C (configuration not stated)	18.3	-6.6%	23.1%	-6.0%	-4.2%	9.2%
CCOC(=O)C1=C(O)/C(=C/c2cn(CC(=O)N3CCCC3)c3ccccc23)SC1=Nc1ccccc1	?	18.4µM*	-1.3%	18.4µM*	4.7%	4.3%
